# Reference: PubChem BioAssay AID1490 (National Center for Advancing Translational Sciences (NCATS), 2009)
# Values joined by “and” are separate entries in the source; they are usually repeats but may differ in a detail not shown here. Equal entries are not always repeated. Hit rate of the full screen: of about 310,000 compounds, about 11,000 (3.5%) were called active. Roughly 4% stayed inconclusive and do not appear here. Calls come from the whole dose curve; as a rule, active = well fitted inhibition curve with a large enough effect; inconclusive = small, poorly fitted or top-dose-only effect, or another doubt; inactive = no such curve, though single readings can be large or run the other way. The list comes from a sample in which actives are over-represented; it also holds similar structures and randomly drawn compounds.
# Target: 4'-phosphopantetheinyl transferase ffp (Bacillus subtilis) (UniProt Q9F4F7)
# Assay: qHTS Assay for Inhibitors of Bacillus subtilis Sfp phosphopantetheinyl transferase (PPTase);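 note: the enzyme is Sfp with the accession as filed and its product quenches rhodamine fluorescence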;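 for largest response in the series, negative = inhibition: 0% = enzyme reaction without inhibitor and -100% = no enzyme wells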
# Conditions: Biochemical Sfp PPTase activity
# From the text: Assay Submitter: Michael Burkart, University of California, San Diego
# Screening Center PI: Austin, C.P.
# Screening Center: NIH Chemical Genomics Center [NCGC]
# The covalent attachment of a phosphopantetheinyl (4'-PP) arm to a variety of synthases and other proteins is a key posttranslational protein modification. The 4'-PP is installed on the proteins post-translationally from coenzyme A (CoA) on a conserved serine residue by action of phosphopantetheinyl transferase (PPTase) enzymes. Phosphopantetheinylation is essential for synthase activity, and removal of the PPTase gene precludes natural product synthesis in microorganisms, or in the case of fatty acid biosynthesis, renders the organism unviable. PPTase enzymes belong to a distinct structural superfamily. Within bacteria, these enzymes are grouped into two classes based upon primary structure, the AcpS-Type and Sfp-Type PPTases.
# Sfp-type PPTases, corresponding to an activator of surfactin production in Bacillus subtilis, are responsible for modifying type I polyketide and nonribosomal peptide synthases of prokaryotes. Sfp-type PPTases are responsible for the activation of a variety of pathogen-associated virulence factors. Among these compounds are toxins such as mycolactone from Mycobacterium ulcerans, siderophores such as vibriobactin from Vibrio cholerae or mycobactin from Mycobacterium tuberculosis, as well as the mycolic acids which form the waxy cell wall of Mycobacteria. The biosyntheses of these natural products are considered attractive targets for drug design.
# In search of small molecule Sfp-PPTase inhibitors, a fluorescence quenching assay was developed for detection of Bacillus subtilis Sfp-PPTase enzymatic activity in a miniaturized high-throughput format. The consensus ybbr acceptor peptide […] was N-terminally labeled with Black Hole Quencher-2 (BHQ-2) and used in combination with rhodamine-labeled coenzyme A as a co-substrate.
# Inhibition of Sfp-PPTase was detected by recording the fluorescence intensity change over a 30-minute reaction period at a 525 nm excitation and 598 nm emission. Reagents were supplied by Michael Burkart and Timothy Foley, University of California at San Diego.
# This BioAssay deposition is for validation of the developed Sfp-PPtase assay.
# Assay Buffer: 50 mM Hepes-Na pH 7.6, 10 mM MgCl2, 0.01% Nonidet P-40, and 0.01% BSA.
# 3 uL of Sfp-PPTase enzyme (final concentration 15 nM) and 1 uL of substrate mixture (final concentration for rhodamine-CoA and BHQ-2-YbbR 5 uM and 12.5 uM, respectively) dispensed in columns 1, 2, 5 - 48. Columns 1 and 2 used to generate neutral control (uninhibited reaction)
# Three uL of reagents, consisting of buffer (in columns 3 and 4 as negative control) and Sfp-PPTase (in columns 1, 2, 5 - 48) were dispensed into 1,536-well Greiner black solid bottom plate. Compounds (23 nL) were transferred via Kalypsys pintool equipped with 1,536-pin array. The plate was incubated for 15 min at room temperature, followed by the addition of 1 uL substrate to start the reaction. The plate was then centrifuged at 1000 rpm for 15 seconds, and the fluorescence intensity recorded on a ViewLux High-throughput CCD imager (Perkin-Elmer) using standard BODIPY optics (525 nm excitation and 598 nm emission). The plate was then incubated for 30 minutes, and a second read on the ViewLux was performed. The fluorescence intensity difference over the 30-minute period was used to calculate the respective reaction rate for each well.
# Potency is the fitted concentration of half-maximal effect.
SMILES,"largest response in the series, negative = inhibition",Potency
COc1ccc(S(=O)(=O)n2nc(C)c(S(=O)(=O)N3CCOCC3)c2C)cc1,8.67% (inactive),
CCN(CC)C(=O)CN(c1cccc([N+](=O)[O-])c1)S(=O)(=O)c1ccccc1,19.8% (inactive),
C=CCN1CCN(C(=O)CCCc2ccccc2)CC1,13.4% (inactive),
Cc1ccc(OCCCC(=O)Nc2ccc(S(=O)(=O)Nc3cc(C)nc(C)n3)cc2)cc1,5.46% (inactive),
CCN(CC)c1ccc(NC(=O)CCc2nnc3ccc(N4CCCCC4)nn23)c(C)c1,2.26% (inactive),
Cc1cccc(NC(=O)C2CCCN(C(=O)NCc3ccccc3)C2)c1C (stereo not given),5.34% (inactive),
c1ccc(COc2nsnc2N2CCOCC2)cc1,,28.2 µM (active)
Cc1ccc(F)c(NC(=O)CCOc2ccccc2C)c1,-1.65% (inactive),
O=C(CSc1nnc(-c2cccs2)n1-c1ccccc1)NCc1ccco1,14.2% (inactive),
C[n+]1ccccc1C1CCCC/C1=N\Nc1ccc([N+](=O)[O-])cc1[N+](=O)[O-] (stereo not given),-1.83% (inactive),
O=C(C1CCCO1)N1CCN(S(=O)(=O)c2ccc(Br)cc2)CC1 (stereo not given),-3.46% (inactive),
COCCN(C(=O)CCC(=O)Nc1nccs1)C(C(=O)NCCC(C)C)c1ccc(F)cc1 (stereo not given),9.51% (inactive),
CCN(CC)S(=O)(=O)c1ccc(N2CCN(C)CC2)c(NC(=O)Nc2ccccc2F)c1,9.85% (inactive),
COc1ccc(NC(=O)c2ccco2)cc1NC(=O)c1ccc(C#N)cc1F,6.39% (inactive),
CSc1ccccc1NC(=O)c1cc(Cl)sc1Cl,9.55% (inactive),
CC1Cc2cc(/C(O)=C3\C(=O)C(=O)N(Cc4cccnc4)C3c3ccccc3F)ccc2O1 (stereo not given),11.3% (inactive),
CCOc1cc(N2CCOCC2)c(OCC)cc1NC(=O)COc1cccc2cccnc12,1.6% (inactive),
Cc1cc(SCC(=O)c2ccccc2)nc(SCC(=O)c2ccccc2)n1,11.4% (inactive),
O=C(CSc1nnc(-c2cccs2)n1Cc1ccco1)c1ccc2c(c1)OCO2,,56.2 µM (active)
COc1ccc(C2/C(=C(/O)c3ccc(OC(C)C)cc3)C(=O)C(=O)N2CCCN2CCOCC2)cc1 (stereo not given),-22.3% (inactive),
CC(C)(C)c1ccc(C(=O)N2CCC(C(=O)N3CCCCC3)CC2)cc1,4.51% (inactive),
CC(=O)N1CCN(C(=O)C2(NC(=O)Nc3ccc(C)cc3)CCCCC2)CC1,14.1% (inactive),
O=C(CN1CCOCC1)Nc1cc(Cl)ccc1Cl,2.24% (inactive),
OCC(CO)NC1C[C@](O)(CO)[C@@H](O)[C@H](O)[C@H]1O (stereo not given in full),7.78% (inactive),

SMILES,"largest response in the series, negative = inhibition",Potency
NC(=O)C1CCCN(CC(=O)N2CCN(c3ccccc3)CC2)C1 (stereo not given),19% (inactive),
COc1ccc2c(c1)CC[C@@H]1[C@@H]2CC[C@]2(C)C(=O)CC[C@@H]12,,50.1 µM (active)
O=C(CCCN1C(=O)/C(=C/c2cccs2)SC1=S)Nc1ccc(O)cc1,-1.57% (inactive),
Cc1ccc(C2NC(C(=O)O)CS2)cc1 (stereo not given),,70.8 µM (active)
CCS(=O)(=O)c1cc([N+](=O)[O-])c(Sc2ccccc2N)s1,,3.98 µM (active)
O=C(NCc1ccc(Cl)cc1)C1CCN(S(=O)(=O)c2cccs2)CC1,2.39% (inactive),
C=CS(=O)c1sc(Cl)c(N2CCOCC2)c1[N+](=O)[O-] (stereo not given),,10 µM (active)
C/C=C/C=N/NC(=O)c1ccncc1,-22.5% (inactive),
COC(=O)c1ccc(CN2C(=O)NC(c3ccccc3)(c3ccccc3)C2=O)o1,23.7% (inactive),
COc1cccc([C@@H]2Oc3ccc(Br)cc3C(=O)[C@H]2OC(=O)NCCc2ccc(OC)c(OC)c2)c1,-29.3% (inactive),
COc1cccc(-c2noc(C3CCCN(C(=O)c4ccc(F)cc4)C3)n2)c1 (stereo not given),12.5% (inactive),
CCc1nc(NCCO)c(C#N)c2c1CCCC2,-0.704% (inactive),
C=CCn1c(C)cc(C(=O)CN2C(=O)c3ccccc3C2=O)c1C,1.15% (inactive),
CC1CN(C(=S)Nc2ccccc2F)CC(C)O1 (stereo not given),-11.5% (inactive),
Cn1c(SCc2nc3ccccc3s2)nnc1-c1ccc2c(c1)OCO2,,14.1 µM (active)
O=C1C=C(c2ccc(Cl)cc2)C(=O)N1Nc1ccccc1,,10 µM (active)
O=C(CCCN1C(=O)/C(=C/c2ccccc2)SC1=S)Nc1ccc(O)cc1,12.2% (inactive),
COc1ccc(C(=O)Nc2ccccc2C(=O)N2CCN(c3ccccc3)CC2)cc1,5.69% (inactive),
CN(c1ccc(O)cc1)c1nc(-c2cccnc2)cs1,0.24% (inactive),
CC1CCCC(C)N1C(=O)CSc1nnnn1C1CCCC1 (stereo not given),18.7% (inactive),
C=CC1=C2C=C(C3CC3)N(C(CO)CO)C=C2C(=O)C(C)(OC(=O)c2ccco2)C1=O (stereo not given),11.3% (inactive),
Cc1nc(COc2cc3oc(=O)cc(C)c3cc2Cl)cs1,-11.1% (inactive),
CC(=O)c1c(C)[nH]c(=S)c(C#N)c1-c1ccc(F)cc1,,44.7 µM (active)
O=C(Nc1cccc([N+](=O)[O-])c1)Nn1cnnc1,16.6% (inactive),

SMILES,"largest response in the series, negative = inhibition",Potency
CCc1nc(Nc2ccc(NC(C)=O)cc2)c2oc3ccccc3c2n1,3.27% (inactive),
Cc1ccc(NC(=O)[C@H](Cc2ccccc2)NC(=O)C2CCNCC2)cc1,1.09% (inactive),
O=C(N/C(=C\c1ccc([N+](=O)[O-])cc1)C(=O)N1CCOCC1)c1cccc(Br)c1,3.86% (inactive),
c1ccc(-c2cc(-c3nnc4sc(-c5ccccn5)nn34)[nH]n2)cc1,0.622% (inactive),
Cc1cc([N+](=O)[O-])c(N2CCC[C@@H]2C(=O)O)c([N+](=O)[O-])c1,0.854% (inactive),
CCOc1ccc(Cn2nnc(C(=O)NCc3ccccc3)c2N)cc1,9.87% (inactive),
COc1ccc(/C=C2\SC(=S)N(CCC(=O)Nc3ccccn3)C2=O)cc1OC,11% (inactive),
CCOc1cccc(-c2nnc(SCC(=O)NC3CC3)n2C)c1,3.79% (inactive),
Cn1c(SCc2c(F)cccc2Cl)nnc1-c1cnccn1,-5.8% (inactive),
CCn1cc(C(=O)N[C@@H](C)C(=O)NCCO)c(=O)c2cc3c(cc21)OCO3,20.9% (inactive),
NC(=O)c1c(NC(=O)CSc2nnc(-c3ccco3)n2N)sc2c1CCCC2,,5.62 µM (active)
CCc1ccc(NC(=O)N2CCN(c3ccccc3)CC2)cc1,3.63% (inactive),
COC(=O)c1ccc(CSc2ccccc2C)o1,17.7% (inactive),
COc1ccc(-c2oc3ncnc(NCCCO)c3c2-c2ccc(OC)cc2)cc1,-12.6% (inactive),
Cc1ccccc1-c1nc(CS(=O)(=O)CC(=O)NC(C)c2ccccc2)c(C)o1 (stereo not given),1.96% (inactive),
CN(C(=O)COC(=O)c1cc(-c2ccco2)nc2ccccc12)C1CCS(=O)(=O)C1 (stereo not given),,28.2 µM (active)
COc1ccc(S(=O)(=O)NCC(=O)NCc2cc(=O)n(C)c(=O)n2C)cc1F,14.7% (inactive),
Cc1ccccc1N1CCN(CCCN2C(=O)C3CCCCN3C2=O)CC1 (stereo not given),17.8% (inactive),
S=c1[nH]nc(-c2cc(-c3ccccc3)n[nH]2)n1/N=C/c1c2ccccc2cc2ccccc12,,50.1 µM (active)
Cc1ccc(-c2c3c(=O)n(C)c(=O)n(C)c3cn2-n2cnnc2)cc1,12.6% (inactive),
CCn1c(CNC(=O)c2cc(OC)c(OC)c(OC)c2)cc2cc(C)ccc21,-13.9% (inactive),
COCCNc1ncnc2ccc(-c3cccnc3)cc12,6.73% (inactive),
CC(OC(=O)c1ccccc1N1C(=O)C2C3CCC(C3)C2C1=O)C(=O)c1ccccc1 (stereo not given),11.3% (inactive),
COCn1c(C(O)c2ccccc2)cc2ccccc21 (stereo not given),9.58% (inactive),

SMILES,"largest response in the series, negative = inhibition",Potency
CCOc1ccc(OCC)c(-c2c(=O)n(OCc3ccc(Cl)cc3)c3ccccc3[n+]2[O-])c1,,100 µM (active)
Cc1ccc(S(=O)(=O)CC(=O)NC(C)c2ccccc2)cc1 (stereo not given),12.8% (inactive),
COc1ccc(C(=O)NC2CC2)cc1OC1CCN(C/C=C/c2ccccc2)CC1,8.51% (inactive),
CNC(=S)NNC(=O)c1oc2nc(-c3ccccc3)cc(-c3ccco3)c2c1N,,12.6 µM (active)
O=C(O)c1ccc(/C=C2\SC(=S)N(NC(=O)c3ccc(Br)cc3)C2=O)cc1,-5.87% (inactive),
CC1CCN(CCCn2c(SCC(=O)NC3CCCC3)nc3ccccc3c2=O)CC1,6.04% (inactive),
Cc1ccc2c(c1)N(CC(=O)N1CCCC(C)C1)C(=O)CO2 (stereo not given),5.13% (inactive),
N#C/C(=C\c1ccc(O)c(O)c1)C(N)=O,,79.4 µM (active) and 56.2 µM (active)
Cc1ccc(-c2csc(NC3OC(=O)c4ccccc43)n2)cc1 (stereo not given),7.08% (inactive),
CC1CC(C)CN(CCCNC(=O)Cn2ncc3c([nH]c4ccccc43)c2=O)C1 (stereo not given),5.5% (inactive),
CCOC(=O)CSc1nc(C)c(Oc2ccc(Cl)cc2Cl)c(=O)[nH]1,11.2% (inactive),
COc1ccc(N2CCN(S(=O)(=O)c3cc(Br)cnc3N)CC2)cc1,7.84% (inactive),
O=C(Oc1ccccc1Cl)c1ccc(N2CCOCC2)c([N+](=O)[O-])c1,-20.5% (inactive),
Cn1c(=O)c2c(SCC(=O)NCC3CCCO3)nc(CC(C)(C)C)nc2n(C)c1=O (stereo not given),-16% (inactive),
Cn1c(=O)n(Cc2ccco2)c(=N)c2c3c(sc21)CCCC3,-9.41% (inactive),
CCOC(=O)c1c(NC(=O)CSc2nnc(C)c(=O)[nH]2)sc2c1CCC2,12% (inactive),
CCOc1cc2[nH]c(=S)n(CCN3CCCCC3C)c(=O)c2cc1OCC (stereo not given),-4.39% (inactive),
Cc1nn(C)c(Oc2ccccc2)c1[N+](=O)[O-],4.16% (inactive),
CC(=O)N1C(=O)/C(=C2\SC(=S)N(NC(=O)c3ccc(O)cc3)C2=O)c2ccccc21,,50.1 µM (active)
O=C(CSc1nc2ccccc2o1)N/N=C/c1ccccc1C(=O)O,,44.7 µM (active)
Cc1ccc(S(=O)(=O)NCCC(=O)Nc2cccc(S(N)(=O)=O)c2)cc1C,-1.6% (inactive),
Cc1cc(C)c(NC(=S)N2CCCC2C(=O)O)c(C)c1 (stereo not given),,35.5 µM (active)
CCOc1ccc(S(=O)(=O)N2CCC(C(=O)NCc3ccccn3)CC2)cc1Cl,5.52% (inactive),
